Screening data: PubChem, National Center for Advancing Translational Sciences (NCATS)
HT1080NT lethal: kills 2HG-producing HT-1080-NT fibrosarcoma cells | Potency, µM (top dose mostly 46.1 µM), inactives show at the highest dose activity, negative = less viability, usual class: cytotoxic | HT-1080-NT fibrosarcoma viability, CellTiter-Glo ATP luminescence, 48 h | actives 1.6% (n = 360,000);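 note: NT is the 2HG producing partner of a matched IDH1 knockdown line; 0% = DMSO-treated cells and -100% = media-only wells without cells; nearly all actives have a fitted effect of over 55% in size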
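A 48-hour cytotoxicity screen used HT-1080-NT cells plated 2 hours before compound delivery. ATP-based CellTiter-Glo luminescence measured viability, normalized to DMSO and no-cell controls.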
KB-3-1 cytotox: kills parental KB-3-1 adenocarcinoma cells | KB-3-1 viability, CellTiter-Glo ATP luminescence, 72 h | actives 1.4% (n = 400,000) | AID 1347075 | Potency, µM (series often up to 46.1 µM), usual class: cytotoxic; note: % is set by controls: 0 for no effect and ±100 for the full control effect; nearly all actives have a fitted effect of over 60% in size
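Multi-concentration cytotoxicity screen in KB-3-1 cells grown in DMEM lacking phenol red with 10% FBS. After 72 h at 37 °C with compound, ATP-dependent luminescence was recorded.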
MCF10A rerep: DNA re-replication induction in MCF 10a cells; MCF 10A DNA re-replication, Hoechst nuclear intensity, 48 h; Potency, µM (highest dose often 46.1 µM), for the others: at the top dose activity, positive = re-replication, hits mostly activators; actives 2.9% (n = 350,000); AID 624296; note: % of control where 0% means no effect; nearly all actives have a fitted effect of over 50% in size
HT1080 IDH1KD tx: HT-1080 IDH1 knockdown cell toxicity (counter line); HT-1080 IDH1 knockdown viability, ATP luminescence, 48 h; Potency, µM (series often up to 46.1 µM), without a hit: at the highest dose activity, negative = toxicity, actives largely listed as cytotoxic; actives 2% (n = 360,000); AID 686971;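 note: 0% = DMSO wells and -100% = cell-free medium wells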
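Viability of IDH1-knockdown HT-1080 fibrosarcoma cells was assessed by CellTiter-Glo after 48 h at 37 °C with titrated compound; concentration-effect curves were classified by fit quality and response size.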
SW480 rereplic: inducers of DNA re-replication in SW480 colon cancer cells; SW480 DNA re-replication, Hoechst DNA content imaging, 48 h; Potency, µM (titrated, usually from 46.1 µM), for the others: top-dose re-replication activation, most hits filed as activators; actives 1.8% (n = 340,000); AID 624297; note: % of control where 0% means no effect; nearly all actives have a fitted effect of over 55% in size
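DNA re-replication was detected as more nuclei of elevated Hoechst intensity after 48 hr exposure to compound (23 nL pinned per well of 250 cells).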
KB-V1 MDR tox: KB-V1 MDR subline cytotoxicity; KB-V1 MDR cells viability, CellTiter-Glo, 72 h; Potency, µM (doses to about 46.1 µM), usual class: cytotoxic; actives 3.4% (n = 400,000); note: % is set by controls: 0 for no effect and ±100 for the full control effect; nearly all actives have a fitted effect of over 60% in size
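Cells of the MDR subline KB-V1 are plated, dosed with compound at multiple concentrations, and incubated 72 h at 37 degrees C; CellTiter-Glo is then added and luminescence read after 10 min.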
An asterisk follows results filed as active; i = inactive; ? = inconclusive; . = no result given; [ ] = remark or other dose. An excerpt weighted towards active compounds, which were near 8% of everything screened. Calls come from the whole dose curve; as a rule, active = well fitted curve in the direction sought with a large enough effect; inconclusive = small, poorly fitted or top-dose-only effect, or another doubt; inactive = no such curve, though single readings can be large; an effect the other way counts as inactive or inconclusive. Potency is the fitted concentration of half-maximal effect.

SMILES	HT1080NT lethal	KB-3-1 cytotox	MCF10A rerep	HT1080 IDH1KD tx	SW480 rereplic	KB-V1 MDR tox
Cc1ccc(Cn2c(=N)n(CC(O)COc3ccccc3)c3ccccc32)cc1 (centres undefined)	-21%	i	12%	?	?	16µM*
CCOC(=O)c1cc(C(C)=O)n2ccccc12	0%	i	26%	-2%	-11%	i
CSc1ncccc1C(=O)NCC(=O)Nc1ccc(F)c(F)c1	4%	.	-2%	10%	-3%	.
Cc1ccc(-n2nnnc2SCC(=O)Nc2cccnc2Cl)cc1	-5%	i	23%	-15%	?	i
COC(=O)c1ccc2nc(-c3ccccc3)c(Cc3ccccc3C(F)(F)F)n2c1	4%	i	.	3%	.	?
CC(=O)c1c(N2CCN(c3ccc(F)cc3)CC2)nc(=S)n(Cc2ccccc2)c1C	-18%	23µM*	?	-25%	?	?
O=C(/C=C1\NC2(CCCC2)Cc2ccccc21)C(=O)N/N=C/c1ccccc1O	23µM*	?	?	?	?	?
Cc1nc2ccccn2c1C(=O)/C=C/c1ccc(F)cc1	-25%	16µM*	?	-1%	?	16µM*
Cc1oc(-c2ccc(C(=O)NCCCOC(C)C)cc2)nc1CS(=O)(=O)c1ccccc1	.	i	.	.	.	i
Cn1c(Cc2cccs2)nnc1SCc1nc2ccccc2[nH]1	-7%	i	3%	-2%	0%	i
CCn1c(=O)cc(SCC(=O)Nc2ccc(C)cn2)c2ccccc21	7%	i	10µM*	8%	?	?
CCOC(=O)c1c(NC(=O)C(C)N2CCN(C(=O)c3ccco3)CC2)sc2c1CCCC2 (centres undefined)	-17%	?	15µM*	-27%	21%	?
CCCCC(CC)C(=O)Nc1cc(C(=O)NCc2ccc(C)cc2)ccc1N1CCC2(CC1)CC(c1cccc(Br)c1)=NO2 (centres undefined)	5%	i	-11%	13%	-15%[9.22 µM]	?
CC1(C)N=c2ccc([N+](=O)[O-])c(N)c2=[N+]1[O-]	?	i	18%	-25%	16%	?
Cc1ccc(-c2nn3c(C)nnc3s2)cc1NC(=O)c1ccc(Br)o1	5%	i	0%	5%	0%	i
CCn1nnnc1Sc1nc(C)nc2scc(-c3ccccc3)c12	.	13µM*	.	.	.	i
CCN(c1ccccc1)S(=O)(=O)c1ccc(Cl)c(NC(=O)CN2CCCCCC2)c1	?	?	?	?	101%	21µM*
c1ccc(-c2nc(NCC3CC3)nc3ccsc23)cc1	13%	i	.	4%	.	i
COc1ccc(/C=N\NC(=O)c2ccccc2F)cc1COc1ccc(F)cc1F	2.3µM*	5.2µM*	?	2.3µM*	12µM*	?
COCCCNC(=O)COc1ccc(S(=O)(=O)NCc2ccccc2)cc1Cl	5%	i	1%	2%	-5%	21µM*
C=CCn1c(-c2ccc(Cl)cc2)c[nH]c1=S	0%	21µM*	18%	-8%	?	23µM*
Cc1ccc(-n2nc(C)cc2Nc2ncc(Cl)cc2Cl)cc1	-1%	i	?	-4%	?	21µM*
O=C(NCCC1=CCCCC1)C(=O)NCC(c1ccco1)N1CCN(c2ccc(F)cc2)CC1 (centres undefined)	-14%	i	9%	-1%	-100%	2.6µM*
COCCCNC(=O)c1c(NC(=O)c2cccs2)sc2c1CCCC2	7%	i	4%	2%	-3%	i
CCCCCCCNC1=CC(=O)CC(c2ccccc2)C1 (centres undefined)	?	7.3µM*	18µM*	16µM*	?	?
Cc1ccc(S(=O)(=O)CCC(=O)OCC(=O)c2ccc(F)cc2)cc1	9%	i	2%	2%	2%	i
